In the library only some 19% were active in any assay of this set; here they are far more common.
ELG1 DNA repair – inhibitors of ELG1-dependent DNA repair in HEK293T cells | HEK293T ELG1-luciferase reporter, luminescence, 16 h; DNA damage induced by 5-fluorouridine | hit rate 2.3% among 330,000 | Potency, µM (highest dose often 46.1 µM), for the others: at the top dose activity change, negative = inhibition, usual class: inhibitors; note: potency is the fitted concentration of half-maximal effect; nearly all actives have a fitted effect of over 55% in size
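DMSO vehicle served as the neutral condition. Each well held 2,000 cells given 5-fluorouridine plus compound; after 16 hr at 37 °C/5% CO2, ONE-Glo was added and luciferase measured 30 min later.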
Giardia killer – kills Giardia lamblia; Giardia lamblia trophozoite viability; activity change, % at 7.66 µM, hits read low; hit rate 0.15% among 340,000; in the data active = activity change below about -80%; inconclusive = between about -30% and that limit;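 note: parasites exposed to compound for two days anaerobically before the ATP read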
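Compounds were tested on trophozoites seeded at 100 cells/well and held 48 hrs at 37 deg C anaerobically. An ATP-based luminescent kit measured the remaining live cells.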
TDP1 cell noCPT – qHTS for Inhibitors of human tyrosyl-DNA phosphodiesterase 1 (TDP1): qHTS in cells in absence of CPT; AID 686978, 2013; hit rate 15% among 420,000; DT40 Tdp1-/- hTDP1 cells, no CPT, ATP luminescence, 48 h; Potency, µM (top dose mostly 46.2 µM), inactives show top-dose activity change, negative = growth inhibition, usual class: inhibitors; note: potency is the fitted concentration of half-maximal effect; nearly all actives have a fitted effect of over 55% in size
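Luminescent ATP content (CellTiter-Glo) served as the growth readout. Knockout chicken DT40 cells expressing human TDP1 were exposed to compounds without camptothecin for a minimum 48 hr at 37 °C.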
IL-1B inflam inh – inflammasome signaling inhibition, IL-1 beta readout. THP-1 LPS/ATP IL-1B secretion, AlphaLISA, 16 h; stronger effect = lower value. activity change, % at 57.5 µM. hit rate 4.7% among 360,000. AID 743279; in the data active = activity change below about -50%; inconclusive = mostly about -30% to -49%
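Secreted IL-1B measured by AlphaLISA bead assay after 16 h compound exposure of THP-1 cells; compounds (final up to 57.5 uM) added 1 h before LPS (250 ng/mL) and ATP (1.25 mM) stimulation; lower signal means less secretion.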
TDP1 block – inhibitors of human tyrosyl-DNA phosphodiesterase TDP1 | recombinant TDP1, AlphaScreen DNA substrate cleavage | Q9NUW8 | hit rate 0.28% among 350,000 | AID 485290 | Potency, µM (series often up to 130 µM), for inactives: at the top dose activity change, negative = inhibition, most hits filed as inhibitors; note: potency is the fitted concentration of half-maximal effect; nearly all actives have a fitted effect of over 40% in size
Target sequence (Q9NUW8 whole entry, looked up): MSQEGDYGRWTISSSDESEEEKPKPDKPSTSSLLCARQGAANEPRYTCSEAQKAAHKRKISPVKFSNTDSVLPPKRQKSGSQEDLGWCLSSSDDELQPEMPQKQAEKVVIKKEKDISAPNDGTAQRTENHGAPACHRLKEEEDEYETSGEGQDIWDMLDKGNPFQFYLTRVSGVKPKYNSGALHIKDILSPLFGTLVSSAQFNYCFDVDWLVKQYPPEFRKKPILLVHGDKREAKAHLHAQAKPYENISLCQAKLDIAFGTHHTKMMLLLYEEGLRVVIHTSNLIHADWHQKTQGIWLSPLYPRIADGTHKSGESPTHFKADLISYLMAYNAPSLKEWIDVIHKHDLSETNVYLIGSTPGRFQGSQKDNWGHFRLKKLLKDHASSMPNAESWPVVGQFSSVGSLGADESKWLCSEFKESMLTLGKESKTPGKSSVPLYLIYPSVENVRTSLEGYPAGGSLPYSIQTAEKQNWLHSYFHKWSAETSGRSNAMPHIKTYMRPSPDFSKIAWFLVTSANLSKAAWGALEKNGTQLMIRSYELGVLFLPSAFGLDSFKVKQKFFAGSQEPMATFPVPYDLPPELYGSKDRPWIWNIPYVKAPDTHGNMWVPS
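Tdp1 1 nM final; 15 min RT w/ cpd; substrate 15 nM, 5 min; beads 10 ug/ml, 10 min; AlphaScreen read. Neg ctrl: no enzyme.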
TDP1 cell CPT – DT40-hTDP1 cell growth loss with CPT; hit rate 12% among 420,000; chicken DT40 Tdp1-/-;hTDP1 cells + 20 nM CPT, ATP luminescence, 48 h; AID 686979; Potency, µM (top dose mostly 46.2 µM), without a hit: at the highest dose activity change, negative = growth inhibition, hits mostly inhibitors; note: potency is the fitted concentration of half-maximal effect; nearly all actives have a fitted effect of over 55% in size
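Cell growth measured by CellTiter-Glo luminescence after a minimum 48 h, 37 C compound exposure with 20 nM CPT in Tdp1-knockout DT40 cells stably expressing hTDP1, seeded 400/well; qHTS titration format.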
Numbers without * were called inactive; i = inactive; u = inconclusive; x = no result given; [ ] = dose if it differs, or a comment. Unless noted, calls come from the whole dose curve; as a rule, active = well fitted curve in the direction sought with a large enough effect; inconclusive = small, poorly fitted or top-dose-only effect, or another doubt; inactive = no such curve, though single readings can be large; an effect the other way counts as inactive or inconclusive. % is set by controls: 0 for no effect and ±100 for the full control effect.

SMILES	ELG1 DNA repair	Giardia killer	TDP1 cell noCPT	IL-1B inflam inh	TDP1 block	TDP1 cell CPT
CC1(C(=O)NS(=O)(=O)c2cccs2)CCN1C(=O)C1(c2ccc(Cl)cc2)CC1 (centres undefined)	x	x	-2.6%	21.2	x	-3.3%
COc1cc2ccccc2cc1C(=O)N1CCN(c2nc3c(F)cccc3s2)CC1	x	x	16.4µM*	x	0.0%	20.6µM*
COCCNc1nc(NCCN2CCNC2=O)c2sccc2n1	x	x	-4.7%	-71.1*	x	-21.3%
CCOC(=O)c1ccc(S(=O)(=O)Nc2cc(S(=O)(=O)N3CCOCC3)ccc2O)cc1	3.5%	20.2	u	12.3	4.9%	u
CC(NC(=O)c1ccccc1)C(=O)OCn1nnc2ccccc2c1=O (centres undefined)	16.4%	16.8	14.9%	-5.4	-0.4%	25.9µM*
CC(=O)Nc1cccc(-c2ccnc3c2CC(C)(C(=O)Nc2ccc(Cl)c(C(F)(F)F)c2)O3)c1 (centres undefined)	x	x	13µM*	-66.8*	x	10.3µM*
CCOc1ccc(Br)cc1S(=O)(=O)Nc1ccc(Cl)c(S(=O)(=O)N(CC)c2ccccc2)c1	-9.1%	5.8	u	27.5	5.6%	u
COc1ccc(N2CCN(c3ncnc4onc(-c5ccc(F)cc5)c34)CC2)cc1	x	x	u	x	7.4%	u
COCC(=O)N1CCC2(CC1)CN(c1ccc(-c3ccccc3)cc1)C2	x	x	5.8µM*	x	x	8.2µM*
Cc1nn2c(c1-c1ccc(Cl)cc1)N=C(c1ccco1)CC2c1ccccc1 (centres undefined)	u	-6.0	u	u	8.6%	14.6µM*
O=C(c1ccc(Cl)nc1)c1cccs1	1.1%	15.9	-9.0%	10.1	x	1.6%
O=C(CC(c1cccs1)N1Cc2ccccc2C1=O)Nc1ccc(Cl)cc1 (centres undefined)	x	x	u	x	-2.8%	u
O=C(O)COc1ccccc1/C=N/NC(=O)CSc1nnc(SCc2cccc3ccccc23)s1	0.7%	12.1	u	5.4	-2.6%	-7.4%
CC(C)(C)c1ccc(C(=O)Nc2ccc(CN3CCS(=O)(=O)CC3)cc2)cc1	7.2%	-16.4	20.6µM*	-60.4*	-5.7%	16.4µM*
CCC1=Nc2cc(C(=O)NCCN(CC)CC)ccc2Sc2ccccc21	x	x	u	x	-2.1%[12.3 µM]	u
CCOC(=O)CSC1=C(C#N)C(c2ccccc2OCC)C(C#N)C(=O)N1 (centres undefined)	18.7%	-0.2	18.4µM*	3.7	6.7%	14.6µM*
COc1ccc(-c2c(C#N)c(N)nc(Sc3ccc(Cl)cc3)c2C#N)cc1	u	41.2	-29.6%	x	x	-12.3%
CCC(=O)Nc1ccccc1-c1nc2ccccc2n(Cc2cccc(Br)c2)c1=O	x	x	-4.4%	x	2.9%	7.5%
COc1ccc(N(CC(=O)NCC2CCCO2)C(=O)CCC(=O)Nc2cc(C)on2)cc1OC (centres undefined)	12.1%	-19.0	1.3%	6.5	2.9%[0.0935 µM]	-19.7%
CCOc1ccc(NC(=O)NC2CCCc3ccccc32)cc1 (centres undefined)	u	2.3	0.0%	32.0	3.3%	-2.8%
CCn1c2ccccc2c2cc(NC(=O)c3coc(=O)c(Br)c3)ccc21	1.7%	x	x	x	1.3%	x
Cc1nc2ccn(Cc3ccco3)c(=O)c2cc1C(=O)NCc1ccccc1F	x	x	-25.5%	x	4.5%	-17.2%
COc1ccc(/C(C)=N/NC(=O)CNC(=O)/C=C\c2ccco2)cc1	-2.6%	3.1	9.2µM*	84.4	-13.5%	13µM*
CC(C)(C)c1ccc(C(=O)CC(Sc2ccc(Cl)cc2)C(=O)O)cc1 (centres undefined)	u	-0.9	4.11µM*	-96.5*	0.0%	3.26µM*
CCN(CC(=O)Nc1ccccc1C(F)(F)F)C(=O)CCS(=O)(=O)c1ccc(Cl)cc1	-25.8%	-2.4	-29.8%	-1.2	x	u
SMILES	ELG1 DNA repair	Giardia killer	TDP1 cell noCPT	IL-1B inflam inh	TDP1 block	TDP1 cell CPT
CC(=O)Nc1cccc(-c2ccnc3c2CC(C)(C(=O)Nc2cccc(C(F)(F)F)c2)O3)c1 (centres undefined)	x	x	16.4µM*	-3.9	x	13µM*
CC1Cc2ccccc2N1C(=O)CSc1nncn1C (centres undefined)	12.5%	7.7	-19.6%	4.0	2.4%	8.2%
COC(=O)c1c(C)[nH]c(C)c1C(=O)c1ccccc1Cc1ccccc1	x	-25.5	7.31µM*	8.0	18.0%[56.1 µM]	40.1µM*
CC(C)(C)OC(=O)C[C@H]1C/C=C\C[C@H](CC(=O)N[C@H](CO)Cc2ccccc2)C(=O)N[C@H](C(C)(C)C)COC1=O	-23.3%	3.5	u	-5.5	2.6%	u
CCOc1ccccc1CN1CCN(Cc2cc(=O)c3ccccc3[nH]2)CC1CCO (centres undefined)	-18.5%	-20.1	u	48.8	x	u
COc1cccc(Nc2ncc3nc(C)c(=O)n(CCC#N)c3n2)c1	x	x	0.92µM*	x	x	0.231µM*
Cc1cccc2c1Sc1ccc(Cl)cc1CC2N1CCNCC1 (centres undefined)	x	19.8	18.4µM*	-98.5*	x	16.4µM*
CCCOc1cccc(-c2cc(C(=O)N/N=C/c3cccnc3)c3ccccc3n2)c1	16.4µM*	-8.9	8.2µM*	i	5.3%	9.2µM*
O=C(On1c(-c2ccccc2)nc2ccccc2c1=O)c1ccco1	x	3.1	23.1µM*	-25.3	6.1%	23.1µM*
CN(c1ccc(F)cc1)S(=O)(=O)c1ccc(Cl)c(C(=O)NCC2(N3CCOCC3)CCCCC2)c1	x	25.0	7.31µM*	u	x	7.31µM*
Cc1nn(Cc2ccc(Cl)cc2)c(C)c1NC(=O)/C=C/c1cnn(C)c1	-28.7%	-9.7	u	-0.1	3.8%	u
CC(=O)N1CCc2c(sc3c2c(=O)n(Cc2ccccc2)c(=O)n3Cc2cc(C)ccc2C)C1	x	x	20.6µM*	x	1.0%	16.4µM*
O=C(NCC(c1ccco1)N1CCc2ccccc21)C(=O)Nc1ccc(F)cc1F (centres undefined)	u	2.2	3.26µM*	1.0	x	4.11µM*
Cn1cc(-c2nc3cnc(N4CCNCC4)nc3n(C3CC3)c2=O)c2ccccc21	x	x	5.8µM*	x	x	13µM*
CNC(=O)c1cc(Oc2ccc(NC(=O)Nc3ccc(Cl)c(C(F)(F)F)c3)cc2)ccn1	u	-7.3	23.1µM*	-102.2*	2.7%	20.6µM*
CSc1nc2n(n1)C(C)C1=C(CCCC1=O)N2 (centres undefined)	u	-4.8	-13.5%	-8.5	-13.7%	5.5%
CN(Cc1ccccc1)C(=O)c1ccc2c(c1)NC(=O)C(N1CCOCC1)S2 (centres undefined)	u	-3.9	u	21.7	2.3%	u
COc1ccc2[nH]cc(CCNc3cc(-c4ccccc4Cl)ncn3)c2c1	x	x	3.66µM*	x	x	u
CCOC(CNC(=O)c1ccc2c(c1)ncn2-c1ccccc1OC)OCC	-6.1%	-7.5	-5.5%	-9.3	x	3.9%
